Where “and” joins values, the source holds several entries; their conditions need not be identical. Equal values may be shown once. Entries with a potency or affinity are not part of this list.
Columns and labels:
Klebsiella pneumoniae = details: Concentration 32 ug.mL-1, ASSAY_TEST Inhibition of Bacterial Growth, detection method Absorption (OD600), MEDIA CAMHB, plate type 384well, NBS, CORNING #3640, time 18 hr
Candida albicans = details: 32 ug/mL
Cryptococcus neoformans = details: Concentration 32 ug.mL-1, ASSAY_TEST Inhibition of Fungal Growth, detection method Resazurin, Absorption (OD600-OD570), plate type 384well, NBS, CORNING #3640

| SMILES | Inhibition (Klebsiella pneumoniae) | Inhibition (Candida albicans) | Inhibition (Cryptococcus neoformans) | Inhibition (Klebsiella pneumoniae; 32 ug/mL) | Inhibition (Cryptococcus neoformans; 32 ug/mL) |
| --- | --- | --- | --- | --- | --- |
| O=C(OCc1ccccc1)N1CC(Cc2ccccc2)C(O)O1 (configuration not stated) | 0% | 12.9% | 9.21% | – | – |
| CCCCCCCC1CN(S(=O)(=O)c2ccc(C)cc2)N(S(=O)(=O)c2ccc(C)cc2)C1O (configuration not stated) | 2.03% | 8.32% | -3.29% | – | – |
| CC1C(O)N(C(=O)OC(C)(C)C)N(S(=O)(=O)c2ccc([N+](=O)[O-])cc2)C1C (configuration not stated) | 8.57% | 3.18% | -8.51% | – | – |
| Cc1ccc(S(=O)(=O)N2CC(Cc3ccccc3)C(=O)N2S(=O)(=O)c2ccc(C)cc2)cc1 (configuration not stated) | – | – | – | -3.35% and -1.6% | -1.01% and -2.47% |
| Cc1ccc(S(=O)(=O)N2CC(C)C(=O)N2S(=O)(=O)c2ccc(C)cc2)cc1 (configuration not stated) | – | 7.75% and 4.44% | – | 2.85% and 1.74% | -9.56% and 1.92% |
| CC(C)(C)OC(=O)N1C(O)C2CCCC2N1S(=O)(=O)c1ccc([N+](=O)[O-])cc1 (configuration not stated) | -0.3% | 1.02% | -8.39% | – | – |
